# According to PubChem BioAssay (NCATS):
# Records with an inconclusive call do not appear. Where a call stands in place of a potency, no number is given. The source made the active and inactive calls. Unless noted, the call rests on the fitted dose curve; in most records, active means well fitted curve in the direction sought with a large enough effect; inconclusive means small, poorly fitted or top-dose-only effect, or another doubt; inactive means no such curve, though single readings can be large; an effect the other way counts as inactive or inconclusive.
# Tests used:
# [1] = Validation screen for small molecules that induce genotoxicity in human embryonic kidney (HEK293T) cells expressing luciferase-tagged ELG1 (AID 493106)
# Summary of the method: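 ELG1-luciferase reporter readout (ONE-Glo, 30 min, room temperature) after 16 hr compound treatment at 37 °C of HEK293T cells at 2,000 per well. Rising luminescence flags genotoxic stress.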
# [2] = biological target: ATPase family AAA domain-containing protein 5 (Homo sapiens) (UniProt Q96QE3); test: Validation screen for small molecules that inhibit ELG1-dependent DNA repair in human embryonic kidney (HEK293T) cells expressing luciferase-tagged ELG1 (AID 493107);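 further: series mostly up to about 46 µM; inhibitors lower the ELG1-luciferase luminescence signal; nearly all actives have a fitted effect of over 70% in size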
# Summary of the method: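 Luciferase read-out, ONE-Glo, 30 min at room temperature, follows 16 h co-exposure at 37 C of compound and the DNA-damaging agent 5-fluorouridine. Cells: HEK293T with ELG1-luciferase fusion, 2,000 per well, DMSO as vehicle.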
# [3] = biological target: Thyrotropin-releasing hormone receptor (Homo sapiens) (UniProt P34981); test: qHTS for Small Molecule Agonists and Allosteric Enhancers of Human TRH Receptor: Validation Screen for Agonists (AID 493127;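 active means calcium activation more than 3 SD above the typical response in the agonist read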;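 further: intracellular calcium rise by fluo-8 fluorescence before TRH EC20 addition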); details: TRH receptor agonist cell assay; at 2 µM; stronger effect = higher value
# Summary of the method: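 Compound-evoked intracellular calcium release in fluo-8-loaded TRHR cells, read kinetically on FDSS (Ex 480/Em 530, 1 s/cycle) after 23 nL pintool transfer. Agonist phase preceded 10 nM TRH EC20 addition.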
# [4] = Nrf2 qHTS screen for inhibitors: Validation (AID 493153; active means well fitted inhibition curve with a large enough effect in the main read-out, with a control signal flat, not every such curve was filed as active); details: viability change: measured here: cytotoxicity max response
# Summary of the method: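 Concentration-response on A549 ARE_Fluc reporter cells exposed 18-24 h at 37 C, 5% CO2. Cytotoxicity read first by CellTiter-Fluor fluorescence (Ex 405/Em 525), then Nrf2 inhibition by BugLite luminescence after 15 min.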
# [5] = qHTS for Inhibitors of Cell Surface uPA Generation: Validation Assay (AID 493164);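 further: RAW 264.7 macrophage cells exposed to compound for 18 h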
# Summary of the method: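 ATP-Lite luminescence read-out: ATP remains high when uPA activity-dependent LF translocation into the cytoplasm is blocked. RAW 264.7 cells, 18 h compound exposure at 37 C; 7-point titration, 2.45 nM to 38.3 uM final.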
# [6] = biological target: Galactokinase (Homo sapiens) (UniProt P51570); test: qHTS Validation Assay for Inhibitors of Human Galactokinase (GALK) (AID 493189)
# Sequence of Galactokinase (Homo sapiens) (P51570 whole entry, looked up): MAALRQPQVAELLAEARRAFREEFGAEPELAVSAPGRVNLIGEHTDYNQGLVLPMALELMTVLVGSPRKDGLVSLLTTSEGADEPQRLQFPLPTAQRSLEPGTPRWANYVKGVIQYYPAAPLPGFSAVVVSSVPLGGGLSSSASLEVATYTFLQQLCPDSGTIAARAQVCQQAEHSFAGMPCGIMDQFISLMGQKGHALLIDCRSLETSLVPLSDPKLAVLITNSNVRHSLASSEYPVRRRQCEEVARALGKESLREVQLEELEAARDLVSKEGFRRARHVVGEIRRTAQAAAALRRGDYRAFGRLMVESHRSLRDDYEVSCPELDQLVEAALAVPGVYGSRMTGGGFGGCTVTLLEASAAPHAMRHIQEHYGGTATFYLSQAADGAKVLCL
# Summary of the method: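 5 nM GALK / 100 uM galactose / 35 uM ATP, 20 mM HEPES pH8.0, 5 mM MgCl2, 60 mM NaCl, 1 mM DTT, 0.01% BSA (final). RT 1 h; Kinase-Glo Plus luminescence.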
# [7] = biological target: Phosphoglycerate kinase, glycosomal (Trypanosoma brucei brucei) (UniProt P07378); test: qHTS Validation Assay to Find Inhibitors of Phosphoglycerate Kinase (AID 504547)
# Sequence of Phosphoglycerate kinase, glycosomal (Trypanosoma brucei brucei) (P07378 whole entry, looked up): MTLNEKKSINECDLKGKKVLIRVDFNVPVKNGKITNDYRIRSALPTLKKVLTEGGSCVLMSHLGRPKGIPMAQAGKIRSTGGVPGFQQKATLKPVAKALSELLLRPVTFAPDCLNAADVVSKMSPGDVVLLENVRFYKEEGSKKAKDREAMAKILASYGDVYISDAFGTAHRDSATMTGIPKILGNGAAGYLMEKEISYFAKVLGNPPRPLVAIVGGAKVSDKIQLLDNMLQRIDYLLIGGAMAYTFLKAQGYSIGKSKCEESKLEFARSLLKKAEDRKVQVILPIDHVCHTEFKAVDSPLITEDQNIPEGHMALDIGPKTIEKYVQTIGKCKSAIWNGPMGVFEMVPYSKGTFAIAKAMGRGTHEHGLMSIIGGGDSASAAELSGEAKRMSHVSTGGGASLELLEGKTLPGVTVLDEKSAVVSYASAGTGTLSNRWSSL
# Summary of the method: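 In TEA buffer (100mM, pH 7.6) containing 5mM MgCl2 and 0.01% Tween-20, the GAPDH-coupled PGK reaction proceeded for 60 minutes at room temperature before a single luminescence reading using Kinase-Glo Plus.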
# [8] = biological target: phosphoglycerate mutase (Leishmania major) (UniProt Q4Q090); test: qHTS Validation Assay to Find Inhibitors of Phosphoglycerate Mutase (AID 504548); further: series mostly up to about 58 µM
# Sequence of phosphoglycerate mutase (Leishmania major) (Q4Q090 1-553): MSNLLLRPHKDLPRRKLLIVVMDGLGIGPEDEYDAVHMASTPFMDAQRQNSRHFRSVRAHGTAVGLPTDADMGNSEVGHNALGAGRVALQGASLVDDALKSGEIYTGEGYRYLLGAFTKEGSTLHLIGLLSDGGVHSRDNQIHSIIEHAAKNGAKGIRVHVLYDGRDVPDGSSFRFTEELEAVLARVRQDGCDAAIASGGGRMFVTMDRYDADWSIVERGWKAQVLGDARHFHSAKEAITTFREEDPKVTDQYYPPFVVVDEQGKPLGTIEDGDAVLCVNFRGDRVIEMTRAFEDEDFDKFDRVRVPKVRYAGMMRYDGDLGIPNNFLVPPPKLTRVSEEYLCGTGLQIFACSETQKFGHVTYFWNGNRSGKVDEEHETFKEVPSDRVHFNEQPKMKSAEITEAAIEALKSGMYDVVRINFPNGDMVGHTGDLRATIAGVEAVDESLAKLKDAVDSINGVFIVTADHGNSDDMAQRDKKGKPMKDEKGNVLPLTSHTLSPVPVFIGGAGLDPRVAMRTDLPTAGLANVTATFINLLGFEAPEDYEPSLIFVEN
# Summary of the method: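 Lm PGAM 1.25nM final; 100 mM TEA pH 7.6, 5 mM MgCl2, 0.01% Tween-20; 45 min RT; Kinase-GloPlus, 10 min; end-point luminescence. Enzyme-free wells as negative controls.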
# [9] = qHTS for Inhibitors of ATXN expression: Validation (AID 588378); further: series mostly up to about 57 µM; nearly all actives have a fitted effect of over 75% in size
# Summary of the method: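 Compounds were pinned onto attached HEK293 cells carrying an ATXN2-firefly luciferase construct and incubated 24 hrs at 37 degrees C. Each well then received a fluorescent viability reagent followed by luciferase substrate for end-point luminescence.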
# [10] = biological target: DNA dC->dU-editing enzyme APOBEC-3G (Homo sapiens) (UniProt Q9HC16); test: qHTS for inhibitors of Vif-A3G interactions: Validation (AID 588379)
# Sequence of DNA dC->dU-editing enzyme APOBEC-3G (Homo sapiens) (Q9HC16 whole entry, looked up): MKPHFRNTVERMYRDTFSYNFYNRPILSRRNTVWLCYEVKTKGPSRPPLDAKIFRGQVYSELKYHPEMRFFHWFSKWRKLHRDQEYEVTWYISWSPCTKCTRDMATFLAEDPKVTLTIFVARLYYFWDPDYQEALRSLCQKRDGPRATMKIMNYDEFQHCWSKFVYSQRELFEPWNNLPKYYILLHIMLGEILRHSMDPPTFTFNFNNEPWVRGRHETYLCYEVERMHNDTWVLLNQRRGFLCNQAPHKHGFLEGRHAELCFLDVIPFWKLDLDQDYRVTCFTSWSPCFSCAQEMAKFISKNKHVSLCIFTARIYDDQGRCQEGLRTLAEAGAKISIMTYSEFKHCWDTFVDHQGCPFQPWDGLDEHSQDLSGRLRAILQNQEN
# Summary of the method: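 Yellow fluorescence (Ex 488, Em 500-530) of Vif-coexpressing HeLa A3G-eYFP cells, scanned by Acumen cytometer, reports blocked A3G degradation. Cells plated at 700/well overnight at 37 deg C before compound addition, then a further overnight compound incubation at 37 deg C.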
# [11] = biological target: Voltage-gated inwardly rectifying potassium channel KCNH2 (Homo sapiens) (UniProt Q12809); test: qHTS Assay for Small Molecule Inhibitors of the Human hERG Channel Activity (AID 588834);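 further: top concentration of the series differs between compounds; lower thallium flux fluorescence means stronger hERG block; nearly all actives have a fitted effect of over 50% in size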
# Sequence of Voltage-gated inwardly rectifying potassium channel KCNH2 (Homo sapiens) (Q12809 whole entry, looked up): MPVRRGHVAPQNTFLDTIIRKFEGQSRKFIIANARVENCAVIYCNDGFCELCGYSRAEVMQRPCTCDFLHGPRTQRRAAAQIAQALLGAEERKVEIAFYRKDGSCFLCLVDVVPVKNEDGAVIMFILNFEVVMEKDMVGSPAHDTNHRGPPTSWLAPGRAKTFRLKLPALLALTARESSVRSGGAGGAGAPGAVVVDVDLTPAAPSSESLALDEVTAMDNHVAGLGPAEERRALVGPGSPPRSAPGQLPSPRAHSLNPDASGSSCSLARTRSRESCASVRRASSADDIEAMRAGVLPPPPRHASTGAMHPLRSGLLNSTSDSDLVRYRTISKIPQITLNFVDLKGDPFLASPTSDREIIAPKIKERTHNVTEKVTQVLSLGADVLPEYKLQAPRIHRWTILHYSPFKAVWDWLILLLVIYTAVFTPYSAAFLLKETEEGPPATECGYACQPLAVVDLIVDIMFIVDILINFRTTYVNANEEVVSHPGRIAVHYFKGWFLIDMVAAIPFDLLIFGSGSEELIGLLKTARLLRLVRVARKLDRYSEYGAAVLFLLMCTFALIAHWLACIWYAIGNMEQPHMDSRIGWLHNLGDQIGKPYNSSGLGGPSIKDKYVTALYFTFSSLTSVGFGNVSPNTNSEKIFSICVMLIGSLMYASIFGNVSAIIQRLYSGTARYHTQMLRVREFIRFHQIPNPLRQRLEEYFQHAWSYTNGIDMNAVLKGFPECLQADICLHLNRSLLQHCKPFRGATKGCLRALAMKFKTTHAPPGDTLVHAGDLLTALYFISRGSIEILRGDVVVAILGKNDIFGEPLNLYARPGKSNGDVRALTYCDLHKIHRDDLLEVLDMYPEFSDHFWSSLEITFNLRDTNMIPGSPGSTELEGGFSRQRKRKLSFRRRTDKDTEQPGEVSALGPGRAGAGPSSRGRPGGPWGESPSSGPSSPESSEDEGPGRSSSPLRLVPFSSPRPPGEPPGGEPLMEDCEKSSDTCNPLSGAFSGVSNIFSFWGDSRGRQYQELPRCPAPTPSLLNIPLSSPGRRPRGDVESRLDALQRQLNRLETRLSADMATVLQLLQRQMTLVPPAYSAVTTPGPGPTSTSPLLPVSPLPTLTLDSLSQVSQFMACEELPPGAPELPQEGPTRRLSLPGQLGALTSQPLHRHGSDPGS
# Summary of the method: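 Step 1: BacMam hERG transduction of U2OS, 4 hrs RT. Step 2: overnight 37 °C, plate 2000 cells/well, 4 hr. Step 3: FluxOR load, compound 10 min, stimulate, read fluorescence.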
# [12] = biological target: Glutaminase kidney isoform, mitochondrial (Homo sapiens) (UniProt O94925); test: qHTS for Inhibitors of Glutaminase (GLS): LOPAC Validation (AID 624146); further: potency means the concentration at half of the fitted maximal effect; nearly all actives have a fitted effect of over 60% in size
# Summary of the method: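 Compounds were pin-transferred onto hKGA, after which L-glutamine (1 mM solution) and a detection mix of glutamate oxidase, HRP and Amplex Red were added. Initial and 30 min RT fluorescence reads were collected.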
# [13] = qHTS of Trypanosoma Brucei Inhibitors: LOPAC Validation (AID 624147)
# Summary of the method: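 T. brucei PYK with substrate was exposed to pin-transferred compounds across a concentration series, then started with 130 uM ADP (final). After 45 min at room temperature, Kinase-Glo Plus luminescence was read, normalized and curve-fitted.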
# [14] = biological target: Glucagon-like peptide 1 receptor (Homo sapiens) (UniProt P43220); test: qHTS of GLP-1 Receptor Agonists: LOPAC Validation (AID 624148);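 further: higher luminescence signal means agonism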
# Sequence of Glucagon-like peptide 1 receptor (Homo sapiens) (P43220 whole entry, looked up): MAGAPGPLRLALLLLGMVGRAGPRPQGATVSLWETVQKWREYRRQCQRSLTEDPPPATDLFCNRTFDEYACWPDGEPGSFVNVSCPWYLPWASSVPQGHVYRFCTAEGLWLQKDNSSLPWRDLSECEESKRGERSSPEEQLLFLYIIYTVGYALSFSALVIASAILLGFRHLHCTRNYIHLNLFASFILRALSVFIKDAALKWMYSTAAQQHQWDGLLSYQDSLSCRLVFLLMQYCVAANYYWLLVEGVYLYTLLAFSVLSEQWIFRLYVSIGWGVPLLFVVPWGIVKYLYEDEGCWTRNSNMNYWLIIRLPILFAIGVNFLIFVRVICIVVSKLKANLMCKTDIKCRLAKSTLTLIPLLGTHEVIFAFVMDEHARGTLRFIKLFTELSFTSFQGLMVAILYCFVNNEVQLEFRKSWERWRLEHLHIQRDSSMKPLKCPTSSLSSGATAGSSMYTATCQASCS
# Summary of the method: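 HEK293 cells stably co-expressing a cAMP-responsive luciferase reporter and a hypersensitive GLP-1R were plated 12 h at 37 °C and exposed to compounds for 4-6 hr at 37 °C, 5% CO2. Luminescence was read 12 min after adding detection reagent.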
# [15] = qHTS of Nrf2 Activators: LOPAC Validation (AID 624149)
# Summary of the method: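 Luciferase signal from ARE activation, read with Steady-Glo after 30 min at room temperature. Compounds were pin-transferred onto AREc32_Fluc cells (1000/well, OPTI-MEM/5% FBS, seeded overnight) and left 24 hr at 37 deg C.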
# [16] = HTS Assay for Allosteric Antagonists of the Human D2 Dopamine Receptor: Hit Validation in HTRF (AID 624455);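 further: stable D1 dopamine receptor cell line scored for blocking the D1 response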
# Summary of the method: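 Inhibition of the D1-mediated response was measured by HTRF. Cells used were a line stably expressing the D1 dopamine receptor.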
# [17] = biological target: Arylsulfatase A (Homo sapiens) (UniProt P15289); test: qHTS screen for enhancers of Arylsulfatase A (ASA1): LOPAC Validation Assay (AID 720538)
# Sequence of Arylsulfatase A (Homo sapiens) (P15289 whole entry, looked up): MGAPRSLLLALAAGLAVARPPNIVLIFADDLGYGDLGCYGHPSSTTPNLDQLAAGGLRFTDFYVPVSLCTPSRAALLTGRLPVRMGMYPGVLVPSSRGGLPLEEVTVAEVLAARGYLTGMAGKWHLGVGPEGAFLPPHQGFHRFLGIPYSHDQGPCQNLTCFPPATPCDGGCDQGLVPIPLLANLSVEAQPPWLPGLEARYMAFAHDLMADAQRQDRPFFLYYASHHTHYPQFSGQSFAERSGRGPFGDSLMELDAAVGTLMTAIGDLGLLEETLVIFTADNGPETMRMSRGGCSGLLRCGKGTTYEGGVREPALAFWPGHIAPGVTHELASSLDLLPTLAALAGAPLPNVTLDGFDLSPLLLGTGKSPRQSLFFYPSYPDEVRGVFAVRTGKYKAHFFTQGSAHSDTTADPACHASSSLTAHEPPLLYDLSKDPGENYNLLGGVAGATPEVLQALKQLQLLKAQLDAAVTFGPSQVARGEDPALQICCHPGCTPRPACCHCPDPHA
# Summary of the method: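 MLD patient fibroblasts (SV40, ASA-I179S), 1536-well; adhere 6 hrs; cpd 48h, 37 degree C, 5% CO2; pNCS 0.5mM final in lysis buffer, 14h RT; stop 1N NaOH final; fluor. Ex525/Em598.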
# [18] = qHTS for compounds that reverse cellular toxicity of Amyloid beta (A-beta) peptide in yeast: LOPAC Validation Assay (AID 720559)
# Summary of the method: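 Medium dispensed, compounds pinned, A-beta yeast suspension added; plates held at 30 C for 48 hr; absorbance measured at 600 nm to gauge growth; values scaled between DMSO and FeCl3/clioquinol (equimolar) controls.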
# [19] = qHTS for Activators of Parkin Expression: LOPAC Validation Assay (NLuc Reporter) (AID 720572)
# Summary of the method: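 Cells harboring the Parkin-promoter coincidence reporter were treated for 24 h at seven concentrations. NLuc output was measured sequentially after the FLuc channel and scaled between DMSO and positive control values.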
# [20] = biological target: Hexokinase-4 (Homo sapiens) + Glucokinase regulatory protein (Homo sapiens) (UniProt P35557+Q14397); test: qHTS assay for inhibitors of recombinant human GCK-GKRP interaction: Diaphorase-coupled assay (AID 743205)
# Sequence of Hexokinase-4 (Homo sapiens) + Glucokinase regulatory protein (Homo sapiens) (P35557 whole entry, looked up): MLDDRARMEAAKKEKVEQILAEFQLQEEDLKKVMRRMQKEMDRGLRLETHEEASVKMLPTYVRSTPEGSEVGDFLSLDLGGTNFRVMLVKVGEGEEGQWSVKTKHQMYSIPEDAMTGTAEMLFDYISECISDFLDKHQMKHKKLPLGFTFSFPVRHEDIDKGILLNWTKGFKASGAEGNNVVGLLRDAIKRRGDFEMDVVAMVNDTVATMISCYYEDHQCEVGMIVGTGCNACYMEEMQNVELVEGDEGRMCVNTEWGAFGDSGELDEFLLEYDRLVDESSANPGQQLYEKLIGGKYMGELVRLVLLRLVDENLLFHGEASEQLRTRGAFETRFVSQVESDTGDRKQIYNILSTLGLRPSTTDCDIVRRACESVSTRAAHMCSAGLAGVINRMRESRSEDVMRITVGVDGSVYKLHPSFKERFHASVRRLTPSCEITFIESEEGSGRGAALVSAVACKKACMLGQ
# Sequence of Hexokinase-4 (Homo sapiens) + Glucokinase regulatory protein (Homo sapiens) (Q14397 whole entry, looked up): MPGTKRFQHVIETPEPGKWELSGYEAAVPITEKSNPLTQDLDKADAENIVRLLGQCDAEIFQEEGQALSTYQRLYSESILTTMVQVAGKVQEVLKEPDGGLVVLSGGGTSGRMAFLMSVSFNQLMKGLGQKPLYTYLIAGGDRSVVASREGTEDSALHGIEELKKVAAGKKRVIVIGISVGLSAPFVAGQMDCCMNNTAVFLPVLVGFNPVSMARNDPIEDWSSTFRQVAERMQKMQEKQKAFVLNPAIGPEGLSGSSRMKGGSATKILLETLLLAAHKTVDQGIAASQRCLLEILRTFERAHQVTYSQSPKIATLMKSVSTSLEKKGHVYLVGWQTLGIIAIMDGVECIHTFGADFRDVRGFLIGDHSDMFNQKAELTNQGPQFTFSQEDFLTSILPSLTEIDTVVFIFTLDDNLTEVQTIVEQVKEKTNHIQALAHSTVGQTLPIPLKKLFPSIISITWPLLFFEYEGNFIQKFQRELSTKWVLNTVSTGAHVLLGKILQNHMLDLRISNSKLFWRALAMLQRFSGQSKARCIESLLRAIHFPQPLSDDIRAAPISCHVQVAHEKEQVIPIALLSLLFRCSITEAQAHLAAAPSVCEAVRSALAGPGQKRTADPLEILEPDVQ
# Summary of the method: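 25 mM Hepes pH 7.6, 5 mM glucose, 0.4 mM ATP, 4 U/ml G6PDH; 10 nM each GST-GCK/FLAG-GKRP. Kinetic fluorescence read, 1/min × 30 min. Normalized: DMSO ± enzyme = max/min.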
smiles,measurement,setting,value
N#C/C(=C\c1ccc(O)c(O)c1)C(=O)Nc1ccccc1,Potency,[1],inactive
same,Potency,[2],inactive
same,activation,[3],5.88% (inactive)
same,outcome,[4],inactive
same,viability change,[4],-12%
same,outcome,[5],inactive
same,outcome,[6],inactive
same,Potency,[7],inactive
same,outcome,[8],inactive
same,Potency,[9],inactive
same,Potency,[10],inactive
same,Potency,[11],inactive
same,Potency,[12],631 nM (active)
same,outcome,[13],inactive
same,outcome,[14],inactive
same,outcome,[15],inactive
same,outcome,[16],inactive
same,Potency,[17],inactive
same,outcome,[18],inactive
same,outcome,[19],inactive
same,outcome,[20],inactive
